# Screening results deposited in PubChem by National Center for Advancing Translational Sciences (NCATS).
# Only some compounds are listed: those with a hit (about 21% of all), similar ones and a draw of the others.
# Giardia FBPA inh – qHTS Assay for Inhibitors of Fructose-1,6-bisphosphate Aldolase from Giardia Lamblia | A8B2U2 | purified Giardia FBPA | Potency, µM (doses to about 59.6 µM), for the others: top-dose activity, negative = inhibition, hits mostly inhibitors | hit rate 0.71% among 290,000 | AID 2451, 2010; also: potency is read from the fitted curve at half-maximal effect; % is scaled to controls: 0 for no effect and ±100 for the full control effect; nearly all actives have a fitted effect of over 55% in size
# Target sequence (A8B2U2 whole entry, looked up): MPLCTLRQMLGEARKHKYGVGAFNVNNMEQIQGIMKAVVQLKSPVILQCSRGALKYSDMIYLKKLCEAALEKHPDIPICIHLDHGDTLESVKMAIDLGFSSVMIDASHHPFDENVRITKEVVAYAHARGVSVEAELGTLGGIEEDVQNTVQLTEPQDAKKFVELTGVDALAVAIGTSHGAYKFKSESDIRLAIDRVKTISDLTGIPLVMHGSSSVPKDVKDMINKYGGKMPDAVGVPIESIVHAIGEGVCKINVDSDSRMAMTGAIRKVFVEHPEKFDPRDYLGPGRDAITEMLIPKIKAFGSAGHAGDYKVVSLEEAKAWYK
#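 Giardia FBPA (40 nM reagent) was preincubated 10 min at RT with compound (up to 57.5 uM final), then substrate plus GAPDH/TPI/NAD/arsenate coupling system with diaphorase/resazurin was added; resorufin fluorescence (525/598 nm) was read after 20 min.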
# Shiga inhibitor – A qHTS for Small Molecule Inhibitors of Shiga Toxin; Vero cells, Shiga toxin protein synthesis inhibition reporter; inhibition, % at 38.7 µM; hit rate 9.2% among 290,000; AID 2315, 2010; in the data active = inhibition mostly above about 28%, no sharp cut-off; inactive = mostly below about 43%; also: 0% is about no effect
# NS1 function inh – qHTS Assay for Inhibitors of Influenza NS1 Protein Function; hit rate 0.4% among 270,000; Potency, µM (series often up to 46.1 µM), inactives show at the highest dose activity, positive = more growth; calls by dose curve; also: potency is read from the fitted curve at half-maximal effect; actives are rising curves; nearly all actives have a fitted effect of over 50% in size
#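 Growth recovery, yeast-based: influenza A NS1 expressed in S. cerevisiae causes slow growth, and suppressors are detected by OD600. The parent strain without NS1 is used as positive control.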
# Pf growth 48h – Primary qHTS for delayed death inhibitors of the malarial parasite plastid, 48 hour incubation | hit rate 5.9% among 310,000 | Potency, µM (top dose mostly 28.7 µM), without a hit: at the top dose activity change, negative = inhibition, usual class: inhibitors | AID 504832, 2011 | P. falciparum luciferase growth in erythrocytes, 48 h; also: potency is read from the fitted curve at half-maximal effect; % is scaled to controls: 0 for no effect and ±100 for the full control effect
#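 Luciferase-expressing parasites in RBCs, 2% Hct / 0.1% parasitemia final; RPMI 1640 + 0.5% Albumax; 37 C, 5% CO2, one generation; luminescence read-out, lower signal = inhibition.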
# CHX counter – Cycloheximide Counterscreen for Small Molecule Inhibitors of Shiga Toxin; cell reporter, cycloheximide protein synthesis inhibition counterscreen; max response, %; hit rate 12% among 300,000; AID 2314, 2010; in the data active = max response mostly above about 13%, no sharp cut-off; inactive = mostly below about 14%; also: read at 38.3 µM for the half of the compounds with a filed dose; 0% is about no effect
# Pf growth 96h – Primary qHTS for delayed death inhibitors of the malarial parasite plastid, 96 hour incubation | P. falciparum luciferase reporter growth, 96 h | Potency, µM (top dose mostly 28.7 µM), for the others: at the top dose activity change, negative = inhibition, actives largely listed as inhibitors | hit rate 6.9% among 320,000 | AID 504834, 2011; also: potency is read from the fitted curve at half-maximal effect; % is scaled to controls: 0 for no effect and ±100 for the full control effect
#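 Cell-based qHTS: luciferase-tagged P. falciparum in erythrocytes (2% hematocrit, 0.05% parasitemia final) incubated with compounds for 96 hours, 37 C, 5% CO2; luciferase detection reagent then added and luminescence measured.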
# Starred values were filed as active, the others as inactive; ? = inconclusive; / = no result given; [ ] = dose if it differs, or a comment. Unless noted, calls follow the shape of the dose curve; as a rule, active = well fitted curve in the direction sought with a large enough effect; inconclusive = small, poorly fitted or top-dose-only effect, or another doubt; inactive = no such curve, though single readings can be large; an effect the other way counts as inactive or inconclusive.
SMILES,Giardia FBPA inh,Shiga inhibitor,NS1 function inh,Pf growth 48h,CHX counter,Pf growth 96h
CCOc1cccc(CN2CCCC(N3CCc4ccccc4C3)C2)c1O (centres undefined),-10.5%,3.6,-3.1%,1.65µM*,-1.0,-19.4%
O=S(=O)(O)/C(=C\c1ccccc1)c1ccccc1 (tested in a mixture with another compound),/,/,-3.4%,/,/,/
Cc1cccc(OCCNc2ccc(C(F)(F)F)cc2[N+](=O)[O-])c1,0.6%,-4.9,3.1%,22.0%,9.3*,7.5%
COc1ccc(NC(=O)CSCC(=O)Nc2cccc3ncccc23)cc1,/,/,/,22.4%,/,10.0%
O=C(N/N=C/c1c(O)n(CCc2ccc(F)cc2)c(=O)[nH]c1=O)c1ccccc1,-1.4%,52.8*,9.4%,80.9%,14.0*,?
Cc1ccc(C)c(OCCC(=O)OCC(=O)NNC(=O)c2ccccc2)c1,/,/,/,?,/,-26.3%
COc1ccc(CNC(=O)c2c([S-])n(-c3ccc(C)cc3)c3cccc[n+]23)cc1,-3.5%,8.5,/,?,12.6,10.4µM*
COc1ccc(CNS(=O)(=O)c2ccc(-c3ccc(=O)[nH]n3)s2)cc1OC,/,-7.6,-13.1%,-17.1%,-2.5,?
COc1ccc(-c2sc3ccccc3c2C#CCO)cc1,-4.2%,11.9,-71.4%,40.2%,-0.9,-21.3%
Cc1ccnc(NC(=O)/C=C/c2cccs2)c1,0.4%,97.4*,-23.1%,44.8%,49.9*,120.7%
CC1CCN(C(=S)SCc2nc(N)nc(Nc3ccccc3)n2)CC1,-4.0%,35.4*,-2.7%,-24.5%,25.1*,-26.1%
CCCCCOC(=O)C1=C(C)NC(=O)NC1c1ccc(OC)cc1 (centres undefined),5.9%,-11.4,?,21.4%,1.0,91.6%
COc1ccc(N(CC(=O)NC2CC3CCC2C3)S(=O)(=O)c2ccccc2)cc1Cl (centres undefined),/,-6.4,9.3%,?,8.1,-19.1%
Cc1nn(-c2ccccc2)c2sc(C(=O)NC3CC3)cc12,0.7%,81.3*,?,?,52.3*,-3.1%
COc1ccc(OCC2CN3C(CCC(C)C3c3ccc(Br)cc3)C(=O)O2)cc1 (centres undefined),-0.5%[12.9 µM],/,/,/,/,/
O=C(OCC(=O)N1CCOCC1)c1cccc(S(=O)(=O)Nc2ccc(F)cc2)c1,/,/,/,?,/,4.6%
CCC1COC(c2cccn2Cc2ccccc2Cl)=N1 (centres undefined),4.6%,-12.4,0.3%,9.3%,-5.5,11.7µM*
COc1ccc(Nc2nc(N)nc(CSC(=S)N3CCN(c4ccccc4)CC3)n2)cc1,0.5%,-2.0,18.3%,?,1.3,11.7µM*
CCO[C@H]1OC(C(=O)N2CCN(Cc3ccc4c(c3)OCO4)CC2)=C[C@@H](c2ccc(C(F)(F)F)cc2)[C@@H]1CCCO,-6.9%,-25.0,-6.8%,?,-2.9,1.47µM*
c1ccc(CNc2nc(N3CCN(Cc4ccccc4)CC3)nc3ccccc23)cc1,-18.4%,2.7,-63.9%,5.22µM*,-4.9,?
N#Cc1ccsc1NC(=O)COC(=O)c1ccc(NC(N)=O)cc1,0.9%,91.7*,2.8%,115.6%,40.9*,6.5%
CCC(=O)NC(c1cc(Cl)c2cccnc2c1O)C(C)C (centres undefined),/,/,/,2.94µM*,/,13.1µM*
Cc1[nH]c2ccc(C(=O)NCCCN3CCN(C)CC3)cc2c1C,-12.8%,9.3,-5.0%,-14.2%,-3.8,11.7µM*
COc1ccc(NC(=O)CN(C)CC(=O)NCCc2ccc(F)cc2)cc1,/,/,/,5.7%,/,1.2%
Cc1nc2cc(-c3ccccc3)nn2c(N)c1-c1ccccc1,/,/,/,170.6%,/,399.5%
SMILES,Giardia FBPA inh,Shiga inhibitor,NS1 function inh,Pf growth 48h,CHX counter,Pf growth 96h
CCCC(C(=O)Nc1ccncc1)c1ccccc1 (centres undefined),/,-37.5,6.4%,?,-2.5,2.94µM*
COCCn1c(C)cc(C(=O)CN2CCCCC2)c1C,0.8%,19.6,/,-6.6%,13.3,14.0%
Cc1ccccc1NC(=S)N(CCN1CCOCC1)Cc1ccccc1F,8.2%,-8.3,/,-5.5%,5.7,31.7%
COc1ccc(NC(=O)CN(C)C(=O)CNC(=O)c2cccs2)cc1,10.6%,-10.3,-5.9%,12.1%,1.5,13.6%
CSc1nc(-c2ccco2)nn1C(=O)c1ccco1,-20.6%,-15.3,-30.2%,-0.1%,-4.3,-8.9%
CC(=O)c1sc(NC(=O)c2cc3c(C)nn(-c4ccccc4)c3s2)nc1C,6.8%,19.2,3.4%,-0.2%,-2.1,78.5%
Cc1cc(C)nc(CCNC(=O)c2cc(COc3c(C)cccc3C)on2)n1,/,-18.3,-15.8%,-3.5%,16.1*,0.5%
CCOC(=O)CNC(=O)c1c(C)nn(-c2ccccc2)c1Cl,-0.4%,18.0,-23.3%,13.8%,6.1,4.2%
CCCC(C(=O)Nc1ccc(S(=O)(=O)N2CCCC2)cc1)c1ccccc1 (centres undefined),/,/,/,10.4µM*,/,?
COC(=O)c1cc(OC)c(OC)cc1NC(=O)c1csc(C)c1,/,-16.5,20.2%,10.4µM*,-3.3,?
O=S(=O)(c1ccccc1)c1nc(-c2ccco2)oc1NCCN1CCOCC1,-22.2%,-15.0,?,/,6.1,29.9%
CCn1c(CNC(=O)c2cccs2)nnc1SCC(=O)Nc1ccc(Cl)cc1,1.6%,-4.7,2.5%,10.4µM*,1.3,9.28µM*
Cc1ccc(/C=C/C2=C[C@]3(C)C[C@]2(C)[C@H](c2ccc(C)cc2)CC3=O)cc1,1.9%,/,/,/,/,/
COC(=O)c1cc(C(=O)Nc2cc(C)ccn2)cc([N+](=O)[O-])c1,-5.7%,34.9*,-1.3%,-8.9%,12.6,4.0%
Cc1ccc(NC(=O)CN(C)C(=O)CSc2nc3ccccc3c(=O)n2Cc2ccco2)cc1,-2.3%,-15.9,23.1%,?,-3.9,?
COc1ccc(N2CS(=O)(=O)/C(=C/N(C)C)C2=O)cc1,13.1%,75.4*,11.5%,106.5%,38.9*,293.8%
CS(=O)(=O)Nc1cccc(C2=NN(S(C)(=O)=O)C(c3ccc4c(c3)OCO4)C2)c1 (centres undefined),3.5%,49.7*,-13.7%,36.6%,24.7*,2.33µM*
CCN(CC)C(=O)CSc1nc2c(sc(=S)n2-c2ccccc2OC)c(=O)n1-c1ccccc1,13.7%,-15.6,0.3%,11.7µM*,-0.2,?
O=C(N/N=C/c1ccc(OC(=O)c2ccccc2Cl)cc1)c1ccccn1,7.9%,50.6*,-4.3%,94.1%,48.9*,?
CC(=O)c1cccc(NC(=O)CCCOc2ccc(C)cc2)c1,7.7%,-8.8,-16.1%,0.4%,-0.1,1.1%
c1ccc(N2CCN(c3ncccn3)CC2)cc1,5.6%,25.2,-17.1%,54.1%,21.9*,52.4%
Cc1ccn(CC(=O)N2CCCC(N3CCN(c4cccc(Cl)c4)CC3)C2)n1 (centres undefined),/,20.0,4.2%,?,8.6,?
